Results on ten molecules are retold here after PubChem BioAssay (NCATS).

Structures are written as SMILES. Where “and” joins values, the source holds several entries; their conditions need not be identical. Identical values can stand only once. Inconclusive results are not listed. Calls of active or inactive are those of the source. Unless noted, calls come from the whole dose curve; as a rule, active = well fitted curve in the direction sought with a large enough effect; inconclusive = small, poorly fitted or top-dose-only effect, or another doubt; inactive = no such curve, though single readings can be large; an effect the other way counts as inactive or inconclusive.

Assay [1] can be described thus: Cell Viability - LYMP2-002 (AID 977).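 Note: plate controls were DMSO only for no effect and 92 µM tetraoctylammonium bromide for full effect.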 A digest of the protocol:
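Luminescent ATP readout (CellTiter-Glo, 30 min room temperature) after 24 h compound exposure at 37 C of a human lymphoblastoid line, 2500 cells/well. AC50 values derived by standard Hill fitting of qHTS concentration-response data.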

Assay [2] in a line: Cell Viability - LYMP2-006 (AID 978). Note: % is set by controls: 0 for no effect and ±100 for the full control effect; nearly all actives have a fitted effect of over 60% in size. A digest of the protocol: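 Potency values are Hill-fit AC50s for decreases in intracellular ATP (CellTiter-Glo luminescence). LYMP2-006 lymphoblastoid cells, 2500 per well, were exposed to compound in complete culture medium for 24 hr at 37 C.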
Assay [3] can be described thus: Cell Viability - LYMP2-007 (AID 979).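 Note: cells exposed to compound for 24 h before reading; 0% = DMSO only and the negative end = 92 µM tetraoctylammonium bromide; nearly all actives have a fitted effect of over 60% in size.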 An outline of the steps: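 Human lymphoblastoid LYMP2-007 cells (2500/well) preincubated 5 h at 37 C, then treated 24 h at 37 C in complete medium. Viability by CellTiter-Glo ATP luminescence after 30 min at room temperature; AC50 from Hill fits.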
A short description of assay [4]: Cell Viability - LYMP2-008 (AID 980). Note: % is set by controls: 0 for no effect and ±100 for the full control effect; nearly all actives have a fitted effect of over 60% in size. A digest of the protocol: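 LYMP2-008 lymphoblastoid cells (2500/well) plated 5 h, then treated 24 h at 37 C in complete medium. Viability read as intracellular ATP by CellTiter-Glo luminescence after 30 min at room temperature; AC50 from Hill fits.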
Assay [5] can be described thus: Cell Viability - LYMP2-010 (AID 981). Note: % is set by controls: 0 for no effect and ±100 for the full control effect; nearly all actives have a fitted effect of over 55% in size. An outline of the steps:
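Human lymphoblastoid LYMP2-010 cells (2500/well) treated 24 h at 37 C in complete medium; viability read as intracellular ATP by CellTiter-Glo luminescence. AC50 from Hill fits of concentration-response data; tetraoctylammonium bromide positive control.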

The nature of assay [6]: Cell Viability - LYMP2-012 (AID 982).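 Note: cellular ATP by luciferase luminescence where a drop means cytotoxicity; cells exposed to compound for one day before reading; 0% = DMSO only and full loss = 92 µM tetraoctylammonium bromide; nearly all actives have a fitted effect of over 55% in size.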
Assay [7] in a line: Cell Viability - LYMP2-014 (AID 983).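 Note: plate controls were DMSO only for no effect and 92 µM tetraoctylammonium bromide for full effect; nearly all actives have a fitted effect of over 50% in size.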 A digest of the protocol:
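LYMP2-014 human lymphoblastoid cells, 2500/well, treated 24 h at 37 C in complete medium; viability by CellTiter-Glo ATP luminescence after 30 min at room temperature. AC50 from Hill fits of qHTS concentration-response; tetraoctylammonium bromide positive control.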

The nature of assay [8]: Cell Viability - LYMP2-016 (AID 984). Note: % is set by controls: 0 for no effect and ±100 for the full control effect; nearly all actives have a fitted effect of over 55% in size. An outline of the steps:
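Cytotoxicity was scored by luminescent ATP content (CellTiter-Glo) after 24 h compound exposure at 37 C of a human lymphoblastoid line at 2500 cells/well. Concentration-response data were fitted to the Hill equation for AC50.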

The nature of assay [9]: Cell Viability - LYMP2-018 (AID 985).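 Note: compound exposure lasted 24 hr at 37 °C; nearly all actives have a fitted effect of over 50% in size.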 Note: potency is the fitted concentration of half-maximal effect. An outline of the steps:
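Human lymphoblastoid LYMP2-018 cells, 2500/well, settled 5 hr at 37 C then exposed to compound 24 hr at 37 C; intracellular ATP measured by CellTiter-Glo luminescence. AC50 from Hill-equation concentration-response fits.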

Assay [10] in a line: Cell Viability - LYMP2-024 (AID 988). Note: nearly all actives have a fitted effect of over 60% in size. Note: potency is the fitted concentration of half-maximal effect. An outline of the steps: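 Human lymphoblastoid LYMP2-024 cells (2500/well) rested 5 hr, then treated with compound for 24 hr at 37 C in complete medium. Viability was measured as intracellular ATP by CellTiter-Glo luminescence. AC50 values came from Hill-equation fits.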
The nature of assay [11]: Cell Viability - LYMP2-026 (AID 989). Note: % is set by controls: 0 for no effect and ±100 for the full control effect; nearly all actives have a fitted effect of over 50% in size. A digest of the protocol: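 Human lymphoblastoid LYMP2-026 cells, 2500/well, exposed to compound 24 h at 37 C in complete medium. Viability as intracellular ATP by CellTiter-Glo luminescence; AC50 from Hill fits of qHTS concentration-response.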
Assay [12] is described as follows: Cell Viability - LYMP1-002 - Assay at 24 hr (AID 993). Note: % is set by controls: 0 for no effect and ±100 for the full control effect. An outline of the steps:
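Human lymphoblastoid LYMP1-002 cells (2500/well) treated 24 h at 37 °C; viability as intracellular ATP by CellTiter-Glo luminescence. Tetraoctylammonium bromide as positive control; AC50 from Hill-equation fits of qHTS concentration-response.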

Assay [13] can be described thus: Cell Viability - LYMP1-002 - Assay at 40 hr (AID 994). Note: nearly all actives have a fitted effect of over 60% in size. Note: potency is the fitted concentration of half-maximal effect. An outline of the steps:
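LYMP1-002 human lymphoblastoid cells (2500/well, complete medium) were treated with compounds for 40 hr at 37 C. Intracellular ATP was measured by CellTiter-Glo luminescence, and AC50 values came from Hill-equation fits of concentration-response data; tetraoctylammonium bromide was the positive control.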

Assay [14] has as its target Alpha-galactosidase A (Homo sapiens) (UniProt P06280). In words: Counterscreen for Glucocerebrosidase Inhibitors: qHTS Assay for Human alpha-Galactosidase at pH 4.5 (AID 992). Note: 0% is about no effect. An outline of the steps:
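Read-out is 4-methylumbelliferone fluorescence (365 nm excitation, 440 nm emission) after a pH 10 NaOH/glycine stop. Reactions held 2 nM enzyme and 80 uM substrate at pH 4.5 for 20 min at room temperature.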

Assay [15] has as its target alpha-glucosidase (Oryza sativa, rice) (UniProt Q653V4). Description: Counterscreen for Glucocerebrosidase Inhibitors: qHTS Assay for Rice alpha-Glucosidase at pH 5.0 (AID 997).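 Note: 0% = full activity with enzyme and -100% = basal without enzyme.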 A digest of the protocol: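 Rice alpha-glucosidase (4 nM final) with 400 uM 4-methylumbelliferyl-alpha-D-glucopyranoside in citrate buffer pH 5.0, 20 min at room temperature, stopped at pH 10; fluorescence 365/440 nm, compounds 0.7 nM–77 uM, AC50 from Hill fits.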
(A counterscreen serves to expose hits that act by an unwanted route or on another target.)

Assay [16] can be described thus: qHTS Assay for Lipid Storage Modulators (AID 1519; calls by dose curve; for activity change, negative = inhibition: % is set by controls: 0 for no effect and ±100 for the full control effect). Conditions: Drosophila S3 cells, BODIPY lipid droplet/cell ratio, laser cytometry, cells loaded with oleic acid. A digest of the protocol: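 Cells seeded at 5,000 per well were treated with compounds over a concentration series and loaded with oleic acid (400 uM, as added). Lipid droplet fluorescence (488 nm excitation, 500-530 nm channel) was read by laser-scanning cytometry and normalized to 20 uM Triacsin C.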

The nature of assay [17]: Cell Viability - LYMP2-020 (AID 986). Note: potency is the fitted concentration of half-maximal effect; nearly all actives have a fitted effect of over 55% in size. A digest of the protocol: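 Human lymphoblastoid LYMP2-020 cells (2500/well) preincubated 5 h at 37 C, then treated 24 h at 37 C. Viability measured as intracellular ATP by CellTiter-Glo luminescence after 30 min at room temperature; AC50 from Hill fits.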
[18] abbreviates: measured here: cell count channel max response.
[19] abbreviates: measured here: lipid channel max response.

Sequence of Alpha-galactosidase A (Homo sapiens) (P06280 whole entry, looked up): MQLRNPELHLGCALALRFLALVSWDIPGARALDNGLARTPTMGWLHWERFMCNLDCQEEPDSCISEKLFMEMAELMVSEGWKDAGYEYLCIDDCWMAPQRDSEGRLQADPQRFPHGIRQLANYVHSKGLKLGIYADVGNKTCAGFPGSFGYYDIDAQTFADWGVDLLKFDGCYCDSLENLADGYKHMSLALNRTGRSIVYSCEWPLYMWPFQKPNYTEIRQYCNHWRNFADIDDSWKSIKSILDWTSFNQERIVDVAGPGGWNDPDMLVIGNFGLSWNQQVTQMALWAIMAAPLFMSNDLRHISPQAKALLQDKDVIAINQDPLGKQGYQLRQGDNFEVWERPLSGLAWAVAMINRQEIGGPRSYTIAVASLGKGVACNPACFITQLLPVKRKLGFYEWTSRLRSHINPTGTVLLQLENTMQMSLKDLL

Regarding `NCCNc1cccc2ccccc12`, the call in assay [1], in [2], in assay [3], in [4], in [5] and in assay [6] was inactive. In addition, the result in assay [7], in [8], in assay [11] and in assay [12] was inactive. Further, the Potency entry in assay [9], in assay [10] and in assay [13] was “inactive” in each case.

In the case of `CN=C(N)NCCC[C@H](N)C(=O)O`, the molecule was classed as inactive in [14] and in assay [15]. Besides, the activity change, negative = inhibition in assay [16] (at 57.5 µM (top of the series)) was 0.0216% (inactive). Also, the values for the max response in [16] (setting [18]) and in [16] (setting [19]) were -14.9% and -15.5%, respectively.

Consider `c1ccc(CC2=NCCN2)cc1`, for which the figures for the activity change, negative = inhibition in assay [16] (at 25.7 µM (top of the series)) and in [16] (at 57.5 µM (top of the series)) were 0.322% (inactive) and 2.41% (inactive), respectively. Besides, the max response in [16] (setting [18]) is -5.46% and 11.2%; in assay [16] (setting [19]) it was -4.35% and 15.7%.

On to `CNCCc1ccccn1`, for which the activity change, negative = inhibition in assay [16] (at 25.7 µM (top of the series)) is -0.261% (inactive); in assay [16] (at 57.5 µM (top of the series)), 1.62% (inactive). The max response was 0.592% and 17.8% in assay [16] (setting [18]); 1.76% and 22.8% in assay [16] (setting [19]).

Turning to `CN1CCC[C@@H]1CCO[C@](C)(c1ccccc1)c1ccc(Cl)cc1`, the outcome in assay [14] and in [15] was inactive. In assay [16] (at 25.7 µM (top of the series)), the activity change, negative = inhibition was -6.95% (inactive). The max response in assay [16] (setting [18]) was -6.75%; in assay [16] (setting [19]), -13.1%.

In the case of `O=C(CCCN1CC=C(n2c(=O)[nH]c3ccccc32)CC1)c1ccc(F)cc1`, the values for the activity change, negative = inhibition in [16] (at 25.7 µM (top of the series)) and in assay [16] (at 57.5 µM (top of the series)) were 1.32% (inactive) and 14.6% (inactive), respectively. Also, the max response was -13.4% and 7.49% in assay [16] (setting [18]); -9.23% and 27.6% in assay [16] (setting [19]).

Turning to `Oc1c(Cl)cc(Cl)c(Cl)c1Cc1c(O)c(Cl)cc(Cl)c1Cl`, the Potency in [9] is 25.1 µM (active); in [17], 15.8 µM (active); in [10] it was 39.8 µM (active); in assay [13], 31.6 µM (active). In addition, in assay [16] (at 57.5 µM (top of the series)), the activity change, negative = inhibition is 7.05% (inactive). Moreover, the max response is 18% in assay [16] (setting [18]) and 27% in assay [16] (setting [19]).

As for `CN(C)CCC[C@@]1(c2ccc(F)cc2)OCc2cc(C#N)ccc21`, the molecule was classed as inactive in assay [14] and in assay [15]. Moreover, in assay [16] (at 57.5 µM (top of the series)), the activity change, negative = inhibition was 0.0614% (inactive) and -1.76% (inactive). The max response in assay [16] (setting [18]) was 5.54% and 6.49%; in assay [16] (setting [19]), 4.25% and 5%.

Turning to `COc1cc(N)c(Cl)cc1C(=O)NC1CCN(Cc2ccccc2)CC1`, the results for the activity change, negative = inhibition in [16] (at 25.7 µM (top of the series)) and in assay [16] (at 57.5 µM (top of the series)) were 0.953% (inactive) and 9.3% (inactive), respectively. Also, the max response is -2.73% and -2.52% in assay [16] (setting [18]); -0.303% and 10.6% in [16] (setting [19]).

For the molecule `COC(=O)C(c1ccccc1Cl)N1CCc2sccc2C1` (centres undefined), in assay [16] (at 57.5 µM (top of the series)), the activity change, negative = inhibition is 8.17% (inactive). For the same molecule, the max response was determined as 3.08% in [16] (setting [18]) and 15.9% in [16] (setting [19]).
